# Source: the supplement of paper PMC4466140
# How the values were obtained:
# Assay in all cases: SPOT peptide array binding signal intensity (averaged, normalized) (arbitrary units (background-subtracted, floor 0; scale differs between SH3 domains)); higher = stronger binding of the SH3 domain to the peptide
# AgAbp1 = biological target: AgAbp1
# How it was run: (§1)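 Binding signal refers to normalized, background-subtracted spot intensity averaged over replicates, expressed in arbitrary units that differ between domains. GST-fused SH3 domains from four yeast species were incubated at 10 μg/ml overnight at 4°C on cellulose membranes of synthetic 15-mer peptides with cysteines replaced by serines. Bound protein was detected with anti-GST antibody, an HRP anti-mouse secondary and luminol, and quantified with Genespotter.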
# AgBbc1 = biological target: AgBbc1
# How it was run: as §1
# AgBem1-D1 = biological target: AgBem1-D1
# How it was run: as §1
# AgBzz1-D1 = biological target: AgBzz1-D1
# How it was run: as §1
# AgBzz1-D2 = biological target: AgBzz1-D2
# How it was run: as §1
# AgCyk3 = biological target: AgCyk3
# How it was run: as §1
# AgFus1 = biological target: AgFus1
# How it was run: as §1
# AgHof1 = biological target: AgHof1
# How it was run: as §1
# AgHse1 = biological target: AgHse1
# How it was run: as §1
# AgLsb1 = biological target: AgLsb1
# How it was run: as §1
# AgLsb4 = biological target: AgLsb4
# How it was run: as §1
# AgMyo5 = biological target: AgMyo5
# How it was run: as §1
# AgNbp2 = biological target: AgNbp2
# How it was run: as §1
# AgRvs167 = biological target: AgRvs167
# How it was run: as §1
# AgSho1 = biological target: AgSho1
# How it was run: as §1
# AgSla1-D1-D2 = biological target: AgSla1-D1-D2
# How it was run: as §1
# AgSla1-D3 = biological target: AgSla1-D3
# How it was run: as §1
# CaAbp1-D1 = biological target: CaAbp1-D1
# How it was run: as §1
# CaAbp1-D2 = biological target: CaAbp1-D2
# How it was run: as §1
# CaBbc1 = biological target: CaBbc1
# How it was run: as §1
# CaBem1-D1 = biological target: CaBem1-D1
# How it was run: as §1
# CaBzz1-D1 = biological target: CaBzz1-D1
# How it was run: as §1
# CaBzz1-D2 = biological target: CaBzz1-D2
# How it was run: as §1
# CaCyk3 = biological target: CaCyk3
# How it was run: as §1
# CaFus1 = biological target: CaFus1
# How it was run: as §1
# CaHof1 = biological target: CaHof1
# How it was run: as §1
# CaHse1 = biological target: CaHse1
# How it was run: as §1
# CaLsb1 = biological target: CaLsb1
# How it was run: as §1
# CaLsb4 = biological target: CaLsb4
# How it was run: as §1
# CaMyo5 = biological target: CaMyo5
# How it was run: as §1
# CaNbp2 = biological target: CaNbp2
# How it was run: as §1
# CaRvs167 = biological target: CaRvs167
# How it was run: as §1
# CaRvs167-3 = biological target: CaRvs167-3
# How it was run: as §1
# CaSho1 = biological target: CaSho1
# How it was run: as §1
# CaSla1-D1-D2 = biological target: CaSla1-D1-D2
# How it was run: as §1
# CaSla1-D3 = biological target: CaSla1-D3
# How it was run: as §1
# ScAbp1 = biological target: ScAbp1
# How it was run: as §1
# ScBbc1 = biological target: ScBbc1
# How it was run: as §1
# ScBem1-D1 = biological target: ScBem1-D1
# How it was run: as §1
# ScBzz1-D1 = biological target: ScBzz1-D1
# How it was run: as §1
# ScBzz1-D2 = biological target: ScBzz1-D2
# How it was run: as §1
# ScCyk3 = biological target: ScCyk3
# How it was run: as §1
# ScFus1 = biological target: ScFus1
# How it was run: as §1
# ScHof1 = biological target: ScHof1
# How it was run: as §1
# ScHse1 = biological target: ScHse1
# How it was run: as §1
# ScLsb1 = biological target: ScLsb1
# How it was run: as §1
# ScLsb2 = biological target: ScLsb2
# How it was run: as §1
# ScLsb3 = biological target: ScLsb3
# How it was run: as §1
# ScLsb4 = biological target: ScLsb4
# How it was run: as §1
# ScMyo3 = biological target: ScMyo3
# How it was run: as §1
# ScMyo5 = biological target: ScMyo5
# How it was run: as §1
# ScNbp2 = biological target: ScNbp2
# How it was run: as §1
# ScPex13 = biological target: ScPex13
# How it was run: as §1
# ScRvs167 = biological target: ScRvs167
# How it was run: as §1
# ScSho1 = biological target: ScSho1
# How it was run: as §1
# ScSla1-D1-D2 = biological target: ScSla1-D1-D2
# How it was run: as §1
# ScSla1-D3 = biological target: ScSla1-D3
# How it was run: as §1
# SpAbp1-D1 = biological target: SpAbp1-D1
# How it was run: as §1
# SpBbc1 = biological target: SpBbc1
# How it was run: as §1
# SpBzz1-D1 = biological target: SpBzz1-D1
# How it was run: as §1
binder,measurement,setting,value
MKRSRPSRSIPYTTP,SPOT peptide array binding signal intensity,AgAbp1,92
same,SPOT peptide array binding signal intensity,AgBbc1,65.5
same,SPOT peptide array binding signal intensity,AgBem1-D1,152
same,SPOT peptide array binding signal intensity,AgBzz1-D1,53
same,SPOT peptide array binding signal intensity,AgBzz1-D2,22
same,SPOT peptide array binding signal intensity,AgCyk3,8
same,SPOT peptide array binding signal intensity,AgFus1,121
same,SPOT peptide array binding signal intensity,AgHof1,23.5
same,SPOT peptide array binding signal intensity,AgHse1,274
same,SPOT peptide array binding signal intensity,AgLsb1,3.5
same,SPOT peptide array binding signal intensity,AgLsb4,37
same,SPOT peptide array binding signal intensity,AgMyo5,3.25
same,SPOT peptide array binding signal intensity,AgNbp2,324
same,SPOT peptide array binding signal intensity,AgRvs167,2.5
same,SPOT peptide array binding signal intensity,AgSho1,30.5
same,SPOT peptide array binding signal intensity,AgSla1-D1-D2,21.5
same,SPOT peptide array binding signal intensity,AgSla1-D3,≤ 0
same,SPOT peptide array binding signal intensity,CaAbp1-D1,504
same,SPOT peptide array binding signal intensity,CaAbp1-D2,476
same,SPOT peptide array binding signal intensity,CaBbc1,347
same,SPOT peptide array binding signal intensity,CaBem1-D1,47.5
same,SPOT peptide array binding signal intensity,CaBzz1-D1,172
same,SPOT peptide array binding signal intensity,CaBzz1-D2,158
same,SPOT peptide array binding signal intensity,CaCyk3,108
same,SPOT peptide array binding signal intensity,CaFus1,334
same,SPOT peptide array binding signal intensity,CaHof1,≤ 0
same,SPOT peptide array binding signal intensity,CaHse1,55.5
same,SPOT peptide array binding signal intensity,CaLsb1,2.75
same,SPOT peptide array binding signal intensity,CaLsb4,590
same,SPOT peptide array binding signal intensity,CaMyo5,13.8
same,SPOT peptide array binding signal intensity,CaNbp2,421
same,SPOT peptide array binding signal intensity,CaRvs167,18.3
same,SPOT peptide array binding signal intensity,CaRvs167-3,2
same,SPOT peptide array binding signal intensity,CaSho1,250
same,SPOT peptide array binding signal intensity,CaSla1-D1-D2,60
same,SPOT peptide array binding signal intensity,CaSla1-D3,14
same,SPOT peptide array binding signal intensity,ScAbp1,20
same,SPOT peptide array binding signal intensity,ScBbc1,18.8
same,SPOT peptide array binding signal intensity,ScBem1-D1,7
same,SPOT peptide array binding signal intensity,ScBzz1-D1,27
same,SPOT peptide array binding signal intensity,ScBzz1-D2,23
same,SPOT peptide array binding signal intensity,ScCyk3,37
same,SPOT peptide array binding signal intensity,ScFus1,129
same,SPOT peptide array binding signal intensity,ScHof1,0.5
same,SPOT peptide array binding signal intensity,ScHse1,570
same,SPOT peptide array binding signal intensity,ScLsb1,10.2
same,SPOT peptide array binding signal intensity,ScLsb2,4
same,SPOT peptide array binding signal intensity,ScLsb3,320
same,SPOT peptide array binding signal intensity,ScLsb4,72
same,SPOT peptide array binding signal intensity,ScMyo3,10.5
same,SPOT peptide array binding signal intensity,ScMyo5,8
same,SPOT peptide array binding signal intensity,ScNbp2,620
same,SPOT peptide array binding signal intensity,ScPex13,10
same,SPOT peptide array binding signal intensity,ScRvs167,19.8
same,SPOT peptide array binding signal intensity,ScSho1,351
same,SPOT peptide array binding signal intensity,ScSla1-D1-D2,126
same,SPOT peptide array binding signal intensity,ScSla1-D3,43.5
same,SPOT peptide array binding signal intensity,SpAbp1-D1,507
same,SPOT peptide array binding signal intensity,SpBbc1,15.5
same,SPOT peptide array binding signal intensity,SpBzz1-D1,239
